Records with an inconclusive call do not appear. Values without a mark were called inactive. Calls of active or inactive are those of the source. Unless noted, calls follow the shape of the dose curve; as a rule, active = well fitted curve in the direction sought with a large enough effect; inconclusive = small, poorly fitted or top-dose-only effect, or another doubt; inactive = no such curve, though single readings can be large; an effect the other way counts as inactive or inconclusive.
target: Calcium and integrin-binding protein 1 (Homo sapiens) (UniProt Q99828); experiment: Primary qHTS for Identification of Calcium Integrin Binding Protein 1 (CIB1) Competitor (AID 1508620); conditions: CIB1-GST / FITC-alphaIIb peptide fluorescence polarization; series mostly up to 57.7 µM; activity change, negative = inhibition: at the top concentration;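 also: GST tagged CIB1 binding a fluorescein labelled alphaIIb integrin peptide tracer; top concentration of the series differs between compounds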
Sequence (Q99828 whole entry, looked up): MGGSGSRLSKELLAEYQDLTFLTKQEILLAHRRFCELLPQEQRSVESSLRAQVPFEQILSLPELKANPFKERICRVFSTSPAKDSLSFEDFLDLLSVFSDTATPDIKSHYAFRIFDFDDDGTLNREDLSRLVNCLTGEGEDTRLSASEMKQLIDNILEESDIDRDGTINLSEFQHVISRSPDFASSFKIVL
In short: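 CIB1-GST (1 uM final) and compound incubated 15 min at room temperature before adding FITC-alphaIIb peptide tracer (100 nM final). Competition for binding read by fluorescence polarization (ex 480, em 540) after another 15 min at room temperature.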
% is scaled to controls: 0 for no effect and ±100 for the full control effect.

Row | SMILES | activity change, negative = inhibition
1 | CNC(C)C(=O)NC(C(=O)N1CCCC1C(=O)Nc1cccc2ncccc12)C(C)C (configuration not stated) | -0.642% [at 114 µM]
2 | CN1CCN(c2nc(-c3ccc(C(=O)NC4(C(=O)NCC#N)CCCCC4)cc3)cs2)CC1 | -4.66% [at 114 µM]
3 | COc1cccc(CNc2ccc(S(=O)(=O)Nc3nc4ccccc4s3)cc2)c1O | -3.91% [at 114 µM]
4 | O=C(c1ccc(Cl)c([N+](=O)[O-])c1)N1CCN(c2ccccc2F)CC1 | -1.29% [at 114 µM]
5 | COc1cccc(OC)c1-c1ccc(C[C@H](NC(=O)c2c(Cl)cccc2Cl)C(=O)O)cc1 | -3.33% [at 114 µM]
6 | CC[C@@H](Nc1c(Nc2cccc(C(=O)N(C)C)c2O)c(=O)c1=O)c1ccc(C)o1 | 6.51% [at 114 µM]
7 | O=C(Nc1cc(-c2ccccc2)nn1-c1ccccc1)c1ccc([N+](=O)[O-])cc1 | -0.29% [at 114 µM]
8 | COc1ccc(Oc2c(Cl)cnn(C3c4ccccc4-c4ccccc43)c2=O)cc1 | -3.91% [at 114 µM]
9 | COc1cc(OC)cc(-c2ccc3c(-c4ccc(F)cc4)[nH]nc3n2)c1 | 0.0582% [at 114 µM]
10 | CC(C(=O)Nc1cc(C#N)ccc1CCCC(=O)O)c1ccc(F)c2ccccc12 (configuration not stated) | 2.42% [at 114 µM]
11 | CN1C(=O)N(c2cc(Cl)cc(Cl)c2)C(=O)[C@@]1(C)Cc1ccc(Br)cc1 | -4.73% [at 114 µM]
12 | C[C@@H](NC(=O)c1cc(C(=O)N[C@@H](Cc2ccccc2)[C@H](O)CNC2CC2)cc(N(C)S(C)(=O)=O)c1)c1ccccc1 | -9.89% [at 114 µM]
13 | Cc1cn(C[C@H](N)C(=O)O)c(=O)n(Cc2ccsc2C(=O)O)c1=O | 1.1% [at 114 µM]
14 | Cc1cc(C(=O)N2Cc3cnn(C)c3Nc3ccccc32)ccc1CNC(=O)N1CCN(Cc2cc(O)cc(O)c2)CC1 | 5.11% [at 114 µM]
15 | COc1ccc(CC(=O)NCc2ccccc2-c2ccccc2C(=O)NCCc2cccnc2)cc1 | -1.38% [at 114 µM]
16 | COC(=O)Cn1nc(-c2cccc(OC)c2)c2ccccc21 | -1.58% [at 114 µM]
17 | CCCCC(=O)N1c2ccccc2NC2=C(C(=O)CCC2)C1c1ccccc1Cl (configuration not stated) | 1.43% [at 114 µM]
18 | Cc1ccc(Cl)cc1N(CC(=O)Nc1c(F)cccc1F)S(C)(=O)=O | -1.22% [at 114 µM]
19 | O=C(CC1CC(c2ccc(F)cc2F)=NO1)N1CCOCC1 (configuration not stated) | -3.43% [at 114 µM]
20 | Nc1c(-c2ccccc2)nc(Cl)c2c(O)n[nH]c(=O)c12 | -6.81% [at 114 µM]

Row | SMILES | activity change, negative = inhibition
21 | COc1ccc(-n2[nH]c3c(cnc4ccccc43)c2=O)cc1 | -5.23% [at 114 µM]
22 | CS(=O)(=O)c1ccccc1N1CCN(c2nc3c(c(=O)[nH]2)CSCC3)CC1 | 1.96% [at 114 µM]
23 | C=Cc1cc2oc(-c3ccc(O)c(F)c3)nc2cc1O | -12.7% [at 114 µM]
24 | O=C(c1c2ccccc2cc2ccccc12)N1CCC(N2CCC[C@@H](C(=O)N3CCOCC3)C2)CC1 | -4.01% [at 114 µM]
25 | CC1(C)CC=C(C#Cc2ccccc2)c2cc(/C=C/c3ccc(C(=O)O)cc3)ccc21 | -7.24% [at 114 µM]
26 | COc1cn(-c2ccc(-n3cccn3)cc2F)nc(-c2ccnn2-c2ccccc2)c1=O | -4.65% [at 114 µM]
27 | C[C@@H](c1ccccc1)N(C(N)=NC#N)c1cccc2ncccc12 | 3.55% [at 114 µM]
28 | COc1cccc(C(=O)NCCNc2nc3cc(C)cc(C)c3cc2C#N)c1 | 2.74% [at 114 µM]
29 | O=C(N[C@H](Cc1ccccc1)C(=O)O)c1sc2cc(F)ccc2c1Cl | 0.391% [at 114 µM]
30 | Cc1cn(-c2cc(NC(=O)c3ccc(C)c(Nc4nccc(-c5cnccn5)n4)c3)cc(C(F)(F)F)c2)cn1 | -2.3% [at 114 µM]
31 | Fc1ccccc1-c1nc2ccn(Cc3ccc(-c4ccc(C(F)(F)F)cc4C(F)(F)F)nn3)cc-2n1 | 3.43% [at 114 µM]
32 | COc1ccc(-n2c(SCC#N)nc3sc4c(c3c2=O)CCCC4)cc1 | 0.545% [at 114 µM]
33 | On1ncc(C2CCNCC2)c1-c1cccc(-c2ccccc2)c1 | 0.223% [at 114 µM]
34 | CN1CCN(C2=Nc3ccccc3Nc3ccc(O)cc32)CC1 | -1.47% [at 114 µM]
35 | O=C(Nc1cc(-c2ccccc2)nn1-c1ccccc1F)c1ccc([N+](=O)[O-])cc1 | 1.53% [at 114 µM]
36 | CC(C)Oc1ccc(-c2nc(-c3cccc4c3CCC4NCCC(=O)O)no2)cc1C#N (configuration not stated) | 0.146% [at 114 µM]
37 | CN(C)C(=O)C(O)C(Cc1ccccc1)NC(=O)c1cc2cc(Cl)ccc2[nH]1 (configuration not stated) | -0.33% [at 114 µM]
38 | COc1ccc(-n2c(=O)[nH]c3cc(C(=O)NCc4ccc(Cl)cc4)sc3c2=O)nc1OC | -11.2% [at 114 µM]
39 | CN(C)c1ccc(C2O[C@@H](c3ccccc3)C[C@H](c3ccccc3)O2)cc1 (some centres not stated) | 7.2% [at 114 µM]

target: Cytochrome P450 2C9 (Homo sapiens) (UniProt P11712); experiment: Cytochrome P450 family 2 subfamily C member 9 (CYP2C9) small molecule antagonists: luciferase biochemical (cell-free) qHTS assay (AID 1645842; active = well fitted curve in the direction sought with a large enough effect in the repeat runs; an effect the other way counts as inactive or inconclusive; also: nearly all actives have a fitted effect of over 55% in size; also: potency is read from the fitted curve at half-maximal effect); conditions: P450-Glo CYP2C9 enzyme assay, luciferin luminescence; series mostly up to 57.4 µM; activity change, negative = inhibition: at the top concentration
Sequence (P11712 whole entry, looked up): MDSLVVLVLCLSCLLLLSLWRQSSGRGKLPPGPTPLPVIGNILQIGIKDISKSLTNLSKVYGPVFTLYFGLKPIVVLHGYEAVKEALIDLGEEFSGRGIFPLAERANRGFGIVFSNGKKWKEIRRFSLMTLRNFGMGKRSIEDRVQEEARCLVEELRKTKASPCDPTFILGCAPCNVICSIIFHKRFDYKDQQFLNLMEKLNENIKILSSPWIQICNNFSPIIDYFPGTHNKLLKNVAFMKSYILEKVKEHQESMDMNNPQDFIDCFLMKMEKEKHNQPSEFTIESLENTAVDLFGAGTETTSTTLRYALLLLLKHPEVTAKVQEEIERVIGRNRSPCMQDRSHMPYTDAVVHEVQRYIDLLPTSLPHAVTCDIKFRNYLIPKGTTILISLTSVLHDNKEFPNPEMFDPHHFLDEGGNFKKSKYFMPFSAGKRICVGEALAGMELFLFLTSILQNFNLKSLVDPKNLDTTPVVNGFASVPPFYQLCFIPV
In short: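 Luminescence, after 20 min with luciferin detection reagent, reflected CYP2C9 turnover during a 1 h NADPH-driven reaction at 37C. Enzyme-substrate mix contained 0.4% bovine serum albumin and was preincubated with compound 10 min at room temperature.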

Row | SMILES | activity change, negative = inhibition | Potency
40 | CNC(C)C(=O)NC(C(=O)N1CCCC1C(=O)Nc1cccc2ncccc12)C(C)C (configuration not stated) | -5% | 
41 | CN1CCN(c2nc(-c3ccc(C(=O)NC4(C(=O)NCC#N)CCCCC4)cc3)cs2)CC1 |  | 12 µM (active)
42 | COc1cccc(CNc2ccc(S(=O)(=O)Nc3nc4ccccc4s3)cc2)c1O |  | 6.74 µM (active)
43 | O=C(c1ccc(Cl)c([N+](=O)[O-])c1)N1CCN(c2ccccc2F)CC1 |  | 2.68 µM (active)
44 | COc1cccc(OC)c1-c1ccc(C[C@H](NC(=O)c2c(Cl)cccc2Cl)C(=O)O)cc1 |  | 13.5 µM (active)
45 | CC[C@@H](Nc1c(Nc2cccc(C(=O)N(C)C)c2O)c(=O)c1=O)c1ccc(C)o1 |  | 2.39 µM (active)
46 | O=C(Nc1cc(-c2ccccc2)nn1-c1ccccc1)c1ccc([N+](=O)[O-])cc1 |  | 1.51 µM (active)
47 | COc1ccc(Oc2c(Cl)cnn(C3c4ccccc4-c4ccccc43)c2=O)cc1 |  | 9.52 µM (active)
48 | COc1cc(OC)cc(-c2ccc3c(-c4ccc(F)cc4)[nH]nc3n2)c1 |  | 7.56 µM (active)
49 | CC(C(=O)Nc1cc(C#N)ccc1CCCC(=O)O)c1ccc(F)c2ccccc12 (configuration not stated) |  | 0.536 µM (active)
50 | CN1C(=O)N(c2cc(Cl)cc(Cl)c2)C(=O)[C@@]1(C)Cc1ccc(Br)cc1 |  | 3.38 µM (active)
51 | C[C@@H](NC(=O)c1cc(C(=O)N[C@@H](Cc2ccccc2)[C@H](O)CNC2CC2)cc(N(C)S(C)(=O)=O)c1)c1ccccc1 |  | 4.25 µM (active)
52 | Cc1cn(C[C@H](N)C(=O)O)c(=O)n(Cc2ccsc2C(=O)O)c1=O | 5.7% | 
53 | Cc1cc(C(=O)N2Cc3cnn(C)c3Nc3ccccc32)ccc1CNC(=O)N1CCN(Cc2cc(O)cc(O)c2)CC1 |  | 2.39 µM (active)
54 | COc1ccc(CC(=O)NCc2ccccc2-c2ccccc2C(=O)NCCc2cccnc2)cc1 |  | 2.68 µM (active)
55 | COC(=O)Cn1nc(-c2cccc(OC)c2)c2ccccc21 |  | 13.5 µM (active)
56 | CCCCC(=O)N1c2ccccc2NC2=C(C(=O)CCC2)C1c1ccccc1Cl (configuration not stated) |  | 12 µM (active)
57 | Cc1ccc(Cl)cc1N(CC(=O)Nc1c(F)cccc1F)S(C)(=O)=O |  | 1.2 µM (active)
58 | O=C(CC1CC(c2ccc(F)cc2F)=NO1)N1CCOCC1 (configuration not stated) | -15.3% | 

Row | SMILES | activity change, negative = inhibition | Potency
59 | Nc1c(-c2ccccc2)nc(Cl)c2c(O)n[nH]c(=O)c12 |  | 10.7 µM (active)
60 | COc1ccc(-n2[nH]c3c(cnc4ccccc43)c2=O)cc1 | 16.8% | 
61 | CS(=O)(=O)c1ccccc1N1CCN(c2nc3c(c(=O)[nH]2)CSCC3)CC1 |  | 8.49 µM (active)
62 | O=C(c1c2ccccc2cc2ccccc12)N1CCC(N2CCC[C@@H](C(=O)N3CCOCC3)C2)CC1 | -1.41% | 
63 | CC1(C)CC=C(C#Cc2ccccc2)c2cc(/C=C/c3ccc(C(=O)O)cc3)ccc21 |  | 19 µM (active)
64 | COc1cn(-c2ccc(-n3cccn3)cc2F)nc(-c2ccnn2-c2ccccc2)c1=O |  | 15.1 µM (active)
65 | C[C@@H](c1ccccc1)N(C(N)=NC#N)c1cccc2ncccc12 |  | 10.7 µM (active)
66 | COc1cccc(C(=O)NCCNc2nc3cc(C)cc(C)c3cc2C#N)c1 |  | 1.69 µM (active)
67 | O=C(N[C@H](Cc1ccccc1)C(=O)O)c1sc2cc(F)ccc2c1Cl |  | 16.9 µM (active)
68 | Cc1cn(-c2cc(NC(=O)c3ccc(C)c(Nc4nccc(-c5cnccn5)n4)c3)cc(C(F)(F)F)c2)cn1 |  | 1.51 µM (active)
69 | Fc1ccccc1-c1nc2ccn(Cc3ccc(-c4ccc(C(F)(F)F)cc4C(F)(F)F)nn3)cc-2n1 |  | 23.9 µM (active)
70 | COc1ccc(-n2c(SCC#N)nc3sc4c(c3c2=O)CCCC4)cc1 |  | 4.77 µM (active)
71 | On1ncc(C2CCNCC2)c1-c1cccc(-c2ccccc2)c1 | -27.4% | 
72 | CN1CCN(C2=Nc3ccccc3Nc3ccc(O)cc32)CC1 | -22.6% | 
73 | O=C(Nc1cc(-c2ccccc2)nn1-c1ccccc1F)c1ccc([N+](=O)[O-])cc1 |  | 6.74 µM (active)
74 | CC(C)Oc1ccc(-c2nc(-c3cccc4c3CCC4NCCC(=O)O)no2)cc1C#N (configuration not stated) | 11.4% | 
75 | CN(C)C(=O)C(O)C(Cc1ccccc1)NC(=O)c1cc2cc(Cl)ccc2[nH]1 (configuration not stated) |  | 10.7 µM (active)
76 | COc1ccc(-n2c(=O)[nH]c3cc(C(=O)NCc4ccc(Cl)cc4)sc3c2=O)nc1OC |  | 9.52 µM (active)
77 | CN(C)c1ccc(C2O[C@@H](c3ccccc3)C[C@H](c3ccccc3)O2)cc1 (some centres not stated) |  | 15.1 µM (active)
